Results filed as inconclusive are left out. Activity calls are given as the source filed them. Unless noted, calls follow the shape of the full dose curve.
What was measured:
[1] = qHTS for Inhibitors of the Functional Ribonucleoprotein Complex (vRNP) of Lassa (LASV) Arenavirus: Viability assay - alamar blue signal for LASV Primary Screen (AID 1347083; calls by dose curve; tested in HEK293 reporter line; also: nearly all actives have a fitted effect of over 80% in size; also: potency is read from the fitted curve at half-maximal effect)
[2] = qHTS for Inhibitors of the Functional Ribonucleoprotein Complex (vRNP) of Lymphocytic Choriomeningitis Arenaviruses (LCMV): Viability assay - alamar blue signal for LCMV Primary Screen (AID 1347085; calls by dose curve; tested in HEK293 reporter line; also: nearly all actives have a fitted effect of over 80% in size; also: potency is read from the fitted curve at half-maximal effect)
[3] = target: Nucleoprotein (Lymphocytic choriomeningitis virus (strain Armstrong)) (UniProt P09992); test: qHTS for Inhibitors of the Functional Ribonucleoprotein Complex (vRNP) of Lymphocytic Choriomeningitis Arenaviruses (LCMV): LCMV Primary Screen - GLuc reporter signal (AID 1347086); also: nearly all actives have a fitted effect of over 70% in size; also: potency is read from the fitted curve at half-maximal effect; as to activity change, negative = inhibition: % is scaled to controls: 0 for no effect and ±100 for the full control effect
[4] = Confirmatory qHTS to identify inhibitors of SARS-CoV-2 cell entry (AID 1645844); also: potency is read from the fitted curve at half-maximal effect; nearly all actives have a fitted effect of over 45% in size
Summary of the method: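 HEK293-ACE2 cells were pretreated 1 h with compound, then infected with MLV-based pseudoparticles bearing C-terminally truncated Wuhan-Hu-1 spike for 48 h at 37C; luciferase luminescence normalized to spike PP and bald PP wells.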

[5] = Primary qHTS to identify inhibitors of SARS-CoV-2 cell entry (AID 1645846); details: activity change, negative = inhibition: at 57.1 µM (top of the series) unless noted; also: nearly all actives have a fitted effect of over 45% in size
Summary of the method: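 Entry measured by luciferase signal 48 h after adding SARS-CoV-2-S pseudotyped MLV particles to HEK293-ACE2 cells preincubated 1 h with compounds. Normalisation: bald particles and spike particles.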

[6] = VSVG counterscreen qHTS to identify inhibitors of SARS-CoV-2 cell entry (AID 1645847); also: potency is read from the fitted curve at half-maximal effect; nearly all actives have a fitted effect of over 65% in size
Summary of the method: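 Luminescence read after 48 h infection at 37 C with VSV-G-pseudotyped MLV particles, following 1 h compound exposure of Expi293F cells stably expressing human ACE2; scaled between bald particle and VSV-G particle wells.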

[7] = Cytotoxicity counterscreen for inhibitors of SARS-CoV-2 cell entry (AID 1645845); also: nearly all actives have a fitted effect of over 50% in size; also: potency is read from the fitted curve at half-maximal effect
Summary of the method: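 HEK293-ACE2 cells (Expi293F stably expressing human ACE2) seeded overnight, then compound for 1 h plus 48 h at 37C. Viability as ATP content by luminescence; normalized to wells with cells and media-only wells.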

[8] = Validation screen for inhibitors of Lassa infection (AID 463096); also: potency is read from the fitted curve at half-maximal effect
[9] = Inducers of the Endoplasmic Reticulum Stress Response (ERSR) in human glioma: Validation (AID 504836; active = well fitted curve in the direction sought with a large enough effect; an effect the other way counts as inactive or inconclusive; also: 0% is about no effect)
Summary of the method: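 Stably transfected U87-MG glioma cells carrying a GRP78-based luciferase sensor; 16 h compound incubation. Luminescence end-point read 10 min after Bright-Glo addition at room temperature.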

[10] = Confirmatory qHTS for VERO E6 Cytotoxicity Assay: Counterscreen for SARS-CoV-2 CPE Assay (AID 1508605); also: % is scaled to controls: 0 for no effect and ±100 for the full control effect; nearly all actives have a fitted effect of over 60% in size
[11] = Confirmation and Secondary Assay for Modulators of Hemoglobin Beta Chain Splicing at IVS2 654 locus (AID 910; active = well fitted curve in the direction sought with a large enough effect; an effect the other way counts as inactive or inconclusive;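 also: HeLa cells stably carrying EGFP split by mutant beta-globin IVS2-654 intron; potency is read from the fitted curve at half-maximal effect; potency of activators that raise GFP signal by restoring correct splicing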)
Summary of the method: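 HeLa cells stably expressing EGFP interrupted by β-globin IVS2-654 intron, seeded overnight in Opti-MEM/2% FCS, then treated 2 days at 37 °C. Restored splicing read as total peak GFP intensity per well by laser scanning cytometry (488 nm excitation, 500–520 nm emission); 500 nM antisense PNA as control.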

Chain of Nucleoprotein (Lymphocytic choriomeningitis virus (strain Armstrong)) (P09992 whole entry, looked up): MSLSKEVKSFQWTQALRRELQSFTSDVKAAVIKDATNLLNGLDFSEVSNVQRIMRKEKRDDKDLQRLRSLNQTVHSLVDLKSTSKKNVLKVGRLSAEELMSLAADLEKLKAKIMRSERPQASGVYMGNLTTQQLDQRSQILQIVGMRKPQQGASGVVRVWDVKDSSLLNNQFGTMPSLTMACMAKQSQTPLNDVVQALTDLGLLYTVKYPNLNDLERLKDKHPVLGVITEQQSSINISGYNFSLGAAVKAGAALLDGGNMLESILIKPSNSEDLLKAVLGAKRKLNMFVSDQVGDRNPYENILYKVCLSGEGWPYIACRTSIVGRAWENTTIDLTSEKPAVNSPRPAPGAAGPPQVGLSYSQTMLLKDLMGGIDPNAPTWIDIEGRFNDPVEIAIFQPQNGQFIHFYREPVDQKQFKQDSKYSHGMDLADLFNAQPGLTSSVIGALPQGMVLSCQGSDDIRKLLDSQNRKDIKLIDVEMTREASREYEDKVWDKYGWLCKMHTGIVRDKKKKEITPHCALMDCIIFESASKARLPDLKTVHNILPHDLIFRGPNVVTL

O=C(Cc1ccc(-c2ccc(OCCN3CCOCC3)cc2)cn1)NCc1ccccc1
Potency [1]: 48.5 nM (active) | Potency [2]: 54.4 nM (active) | Potency [3]: 137 nM (active) | Potency [4]: 136 nM (active) | activity change, negative = inhibition [5]: -81.8% | Potency [6]: 171 nM (active)

O=C(Nc1ncc(-c2cc(C(F)F)nn2-c2c(Cl)cccc2Cl)s1)C1CC1
Potency [1]: 968 nM (active) | Potency [2]: 1090 nM (active) | Potency [3]: 3850 nM (active) | Potency [4]: 541 nM (active) | Potency [6]: 1360 nM (active)

CO[C@@H]1[C@@H](O)[C@H](O)[C@@H](n2c3c(Cl)cccc3c3c4c(c5c6cccc(Cl)c6[nH]c5c32)C(=O)NC4=O)O[C@@H]1CO
Potency [1]: 1930 nM (active) | Potency [2]: 2430 nM (active) | Potency [3]: 3060 nM (active)

CCCCCCOC(=O)N=C(N)c1ccc(NCc2nc3cc(C(=O)N(CCC(=O)OCC)c4ccccn4)ccc3n2C)cc1
Potency [1]: inactive | Potency [2]: inactive | Potency [3]: inactive

COc1cc(-c2nn(C3CCC(N4CCN(C(C)=O)CC4)CC3)c3ncnc(N)c23)ccc1NC(=O)c1cc2ccccc2n1C (stereo not drawn)
Potency [1]: 863 nM (active) | Potency [2]: 968 nM (active) | Potency [3]: 685 nM (active) | Potency [7]: inactive

N#CC(=C(\N)Sc1ccccc1N)/C(C#N)=C(/N)Sc1ccccc1N
Potency [8]: 794 nM (active) | outcome [9]: inactive | Potency [1]: inactive | Potency [2]: inactive | Potency [3]: inactive

NC(=O)c1cccc(-c2cc(Nc3ccc(OC(F)(F)F)cc3)ncn2)c1
Potency [1]: inactive | Potency [2]: inactive | Potency [3]: inactive | Potency [10]: inactive | Potency [7]: 22400 nM (active)

CCOC(=O)N1CCN([N+]([O-])=NOc2ccc([N+](=O)[O-])cc2C#N)CC1
Potency [1]: 10900 nM (active) | Potency [2]: inactive | Potency [3]: inactive

CCC(C=C[C@@H]1OC(=O)C=C[C@H]1C)=C[C@H](C)CC=CC(C)=C[C@@H](C)C(=O)[C@@H](C)[C@H](O)[C@@H](C)CC(C)=CC(=O)O
Potency [1]: 114 nM (active) | Potency [2]: 144 nM (active) | Potency [3]: 203 nM (active)

CC(O)(C#Cc1ccc2c(c1)N(c1nc(N)ncc1Cl)CC2)c1nccs1 (stereo not drawn)
Potency [1]: 21700 nM (active) | Potency [2]: 17200 nM (active) | Potency [3]: inactive

Cc1nc(NC(=O)N2CCC[C@@H]2C(N)=O)sc1-c1ccnc(C(C)(C)C(F)(F)F)c1
Potency [1]: 10900 nM (active) | Potency [2]: inactive | Potency [3]: inactive

CO[C@H]1C[C@@H]2CC[C@@H](C)[C@@](O)(O2)C(=O)C(=O)N2CCCC[C@@H]2C(=O)O[C@H]([C@H](C)C[C@@H]2CC[C@H](OC(=O)C(C)(CO)CO)[C@H](OC)C2)CC(=O)[C@H](C)C=C(C)[C@@H](O)[C@@H](OC)C(=O)[C@H](C)C[C@H](C)C=CC=CC=C1C
Potency [1]: 12.2 nM (active) | Potency [2]: 27.3 nM (active) | Potency [3]: 15.3 nM (active)

CC(=O)ON=C1C(c2c(O)[nH]c3cc(Br)ccc23)=Nc2ccccc21
Potency [1]: 1930 nM (active) | Potency [2]: inactive | Potency [3]: inactive

CC[C@@]1(O)C(=O)OCc2c1cc1n(c2=O)Cc2cc3cc(O)ccc3nc2-1
Potency [11]: 12600 nM (active) | Potency [1]: 685 nM (active) | Potency [2]: 968 nM (active) | Potency [3]: 1370 nM (active)
